Experimental data published in ChEMBL document CHEMBL1961873, “Compounds: GSK PKIS; Assays: Nanosyn kinase panel” (2012).

How the values were obtained:
[1] = biological target: T1, Serine/threonine-protein kinase D2 (Homo sapiens) (UniProt Q9BZL6); conditions: at 1 µM;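 further: mean value of PRKD2 inhibition, from the GSK PKIS screening panel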
T1 sequence (whole entry): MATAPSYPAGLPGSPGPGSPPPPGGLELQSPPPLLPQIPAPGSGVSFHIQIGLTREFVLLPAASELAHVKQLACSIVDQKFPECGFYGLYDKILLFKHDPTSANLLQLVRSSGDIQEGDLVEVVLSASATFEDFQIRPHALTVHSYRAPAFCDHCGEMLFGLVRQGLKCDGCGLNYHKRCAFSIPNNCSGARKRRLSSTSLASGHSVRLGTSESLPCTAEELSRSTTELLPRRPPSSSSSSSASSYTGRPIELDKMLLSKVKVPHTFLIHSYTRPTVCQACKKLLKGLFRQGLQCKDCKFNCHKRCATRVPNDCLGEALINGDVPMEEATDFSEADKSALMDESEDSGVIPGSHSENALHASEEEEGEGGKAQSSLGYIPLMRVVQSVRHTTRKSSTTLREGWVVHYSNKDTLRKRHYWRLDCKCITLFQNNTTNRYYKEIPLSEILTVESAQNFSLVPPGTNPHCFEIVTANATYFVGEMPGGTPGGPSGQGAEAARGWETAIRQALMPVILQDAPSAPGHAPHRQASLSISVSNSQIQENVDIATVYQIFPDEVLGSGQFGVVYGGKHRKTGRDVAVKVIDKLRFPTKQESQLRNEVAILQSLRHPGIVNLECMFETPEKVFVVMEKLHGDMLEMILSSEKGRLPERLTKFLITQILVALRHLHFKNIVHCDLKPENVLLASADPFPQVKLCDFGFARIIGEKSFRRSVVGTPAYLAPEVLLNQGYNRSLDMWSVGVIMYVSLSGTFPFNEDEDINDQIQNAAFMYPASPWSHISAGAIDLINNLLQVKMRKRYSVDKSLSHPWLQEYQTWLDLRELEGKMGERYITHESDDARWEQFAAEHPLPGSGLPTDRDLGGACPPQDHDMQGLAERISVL

[2] = biological target: T2, Serine/threonine-protein kinase D3 (Homo sapiens) (UniProt O94806); conditions: at 0.1 µM
T2 sequence (whole entry): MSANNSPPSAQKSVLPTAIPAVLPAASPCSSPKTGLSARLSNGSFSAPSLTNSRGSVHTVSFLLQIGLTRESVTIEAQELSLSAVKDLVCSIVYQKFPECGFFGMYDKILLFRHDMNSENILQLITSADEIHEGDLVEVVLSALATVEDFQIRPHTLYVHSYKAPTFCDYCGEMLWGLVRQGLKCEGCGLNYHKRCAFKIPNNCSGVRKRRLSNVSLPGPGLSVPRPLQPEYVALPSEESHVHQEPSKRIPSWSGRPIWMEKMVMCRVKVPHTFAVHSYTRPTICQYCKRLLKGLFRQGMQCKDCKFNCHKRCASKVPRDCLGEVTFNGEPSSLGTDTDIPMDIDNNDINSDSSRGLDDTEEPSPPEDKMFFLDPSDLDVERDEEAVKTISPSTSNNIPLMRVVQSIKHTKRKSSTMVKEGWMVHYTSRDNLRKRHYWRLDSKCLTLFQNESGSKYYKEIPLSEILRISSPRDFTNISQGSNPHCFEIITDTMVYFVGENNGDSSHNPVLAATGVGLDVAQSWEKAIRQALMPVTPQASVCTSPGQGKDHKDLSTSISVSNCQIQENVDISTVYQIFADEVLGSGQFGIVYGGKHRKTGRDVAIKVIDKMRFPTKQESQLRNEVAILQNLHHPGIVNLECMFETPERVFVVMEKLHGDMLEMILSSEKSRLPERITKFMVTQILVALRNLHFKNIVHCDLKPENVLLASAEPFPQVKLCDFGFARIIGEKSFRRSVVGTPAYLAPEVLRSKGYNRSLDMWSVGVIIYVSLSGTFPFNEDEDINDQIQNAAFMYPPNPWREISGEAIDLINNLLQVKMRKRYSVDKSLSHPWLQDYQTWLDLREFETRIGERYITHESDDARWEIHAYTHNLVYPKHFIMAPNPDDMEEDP

[3] = biological target: T2, Serine/threonine-protein kinase D3 (Homo sapiens); conditions: at 1 µM
[4] = biological target: T3, cGMP-dependent protein kinase 1 (Homo sapiens) (UniProt Q13976); conditions: at 0.1 µM
T3 sequence (whole entry): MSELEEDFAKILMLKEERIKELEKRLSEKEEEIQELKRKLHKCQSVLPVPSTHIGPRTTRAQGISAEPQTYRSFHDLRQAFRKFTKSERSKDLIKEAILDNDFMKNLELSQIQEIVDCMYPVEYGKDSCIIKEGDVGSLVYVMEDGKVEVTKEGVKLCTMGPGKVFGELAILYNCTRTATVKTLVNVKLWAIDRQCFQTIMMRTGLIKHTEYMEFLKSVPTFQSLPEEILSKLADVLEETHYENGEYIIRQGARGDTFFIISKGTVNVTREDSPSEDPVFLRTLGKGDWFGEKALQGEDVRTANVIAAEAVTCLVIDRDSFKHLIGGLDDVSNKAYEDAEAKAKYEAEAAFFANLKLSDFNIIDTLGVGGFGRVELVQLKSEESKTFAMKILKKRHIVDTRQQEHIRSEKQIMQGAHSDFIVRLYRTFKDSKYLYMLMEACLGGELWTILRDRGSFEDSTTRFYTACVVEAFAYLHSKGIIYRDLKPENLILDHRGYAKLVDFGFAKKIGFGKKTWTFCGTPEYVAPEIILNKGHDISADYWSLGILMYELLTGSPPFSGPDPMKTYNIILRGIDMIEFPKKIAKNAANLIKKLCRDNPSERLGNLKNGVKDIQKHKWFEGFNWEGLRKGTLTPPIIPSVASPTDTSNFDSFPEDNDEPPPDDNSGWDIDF

[5] = biological target: T3, cGMP-dependent protein kinase 1 (Homo sapiens); conditions: at 1 µM
[6] = biological target: T4, cGMP-dependent protein kinase 2 (Homo sapiens) (UniProt Q13237); conditions: at 0.1 µM
T4 sequence (whole entry): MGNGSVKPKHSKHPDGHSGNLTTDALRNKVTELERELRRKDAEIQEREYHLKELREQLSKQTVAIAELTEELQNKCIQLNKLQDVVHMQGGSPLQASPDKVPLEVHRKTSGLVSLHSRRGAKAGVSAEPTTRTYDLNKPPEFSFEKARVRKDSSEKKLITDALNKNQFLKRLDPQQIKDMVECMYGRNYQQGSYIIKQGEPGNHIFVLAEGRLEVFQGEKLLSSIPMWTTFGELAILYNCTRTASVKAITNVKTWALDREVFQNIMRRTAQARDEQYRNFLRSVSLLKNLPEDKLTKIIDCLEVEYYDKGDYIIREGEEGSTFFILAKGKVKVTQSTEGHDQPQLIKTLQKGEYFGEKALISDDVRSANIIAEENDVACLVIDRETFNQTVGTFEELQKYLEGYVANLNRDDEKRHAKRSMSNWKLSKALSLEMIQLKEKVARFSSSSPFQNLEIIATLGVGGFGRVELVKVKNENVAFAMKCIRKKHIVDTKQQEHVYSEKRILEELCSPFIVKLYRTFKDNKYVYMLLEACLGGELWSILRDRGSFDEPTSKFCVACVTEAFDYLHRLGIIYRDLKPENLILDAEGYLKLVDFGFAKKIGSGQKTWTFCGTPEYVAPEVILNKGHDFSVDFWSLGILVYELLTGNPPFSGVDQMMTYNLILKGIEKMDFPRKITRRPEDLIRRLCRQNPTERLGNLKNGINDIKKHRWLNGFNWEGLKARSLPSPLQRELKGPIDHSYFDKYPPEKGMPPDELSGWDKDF

[7] = biological target: T4, cGMP-dependent protein kinase 2 (Homo sapiens); conditions: at 1 µM
[8] = biological target: T5, cAMP-dependent protein kinase catalytic subunit PRKX (Homo sapiens) (UniProt P51817); conditions: at 0.1 µM
T5 sequence (whole entry): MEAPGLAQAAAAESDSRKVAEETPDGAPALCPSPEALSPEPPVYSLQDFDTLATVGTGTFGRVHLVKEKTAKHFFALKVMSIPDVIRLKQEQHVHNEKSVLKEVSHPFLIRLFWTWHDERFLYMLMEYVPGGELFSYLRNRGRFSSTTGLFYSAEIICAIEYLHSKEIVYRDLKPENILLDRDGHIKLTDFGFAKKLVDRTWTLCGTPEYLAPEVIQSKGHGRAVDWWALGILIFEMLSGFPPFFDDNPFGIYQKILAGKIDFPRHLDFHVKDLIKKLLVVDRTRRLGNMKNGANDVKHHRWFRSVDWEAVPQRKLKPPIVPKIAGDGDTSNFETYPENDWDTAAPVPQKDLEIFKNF

[9] = biological target: T5, cAMP-dependent protein kinase catalytic subunit PRKX (Homo sapiens); conditions: at 1 µM
[10] = biological target: Rho-associated protein kinase 1 (Homo sapiens) (UniProt Q13464); conditions: at 0.1 µM;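 further: values are mean percent inhibition of ROCK1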
Rho-associated protein kinase 1 (Homo sapiens), sequence (Q13464 2-1354 limits assumed): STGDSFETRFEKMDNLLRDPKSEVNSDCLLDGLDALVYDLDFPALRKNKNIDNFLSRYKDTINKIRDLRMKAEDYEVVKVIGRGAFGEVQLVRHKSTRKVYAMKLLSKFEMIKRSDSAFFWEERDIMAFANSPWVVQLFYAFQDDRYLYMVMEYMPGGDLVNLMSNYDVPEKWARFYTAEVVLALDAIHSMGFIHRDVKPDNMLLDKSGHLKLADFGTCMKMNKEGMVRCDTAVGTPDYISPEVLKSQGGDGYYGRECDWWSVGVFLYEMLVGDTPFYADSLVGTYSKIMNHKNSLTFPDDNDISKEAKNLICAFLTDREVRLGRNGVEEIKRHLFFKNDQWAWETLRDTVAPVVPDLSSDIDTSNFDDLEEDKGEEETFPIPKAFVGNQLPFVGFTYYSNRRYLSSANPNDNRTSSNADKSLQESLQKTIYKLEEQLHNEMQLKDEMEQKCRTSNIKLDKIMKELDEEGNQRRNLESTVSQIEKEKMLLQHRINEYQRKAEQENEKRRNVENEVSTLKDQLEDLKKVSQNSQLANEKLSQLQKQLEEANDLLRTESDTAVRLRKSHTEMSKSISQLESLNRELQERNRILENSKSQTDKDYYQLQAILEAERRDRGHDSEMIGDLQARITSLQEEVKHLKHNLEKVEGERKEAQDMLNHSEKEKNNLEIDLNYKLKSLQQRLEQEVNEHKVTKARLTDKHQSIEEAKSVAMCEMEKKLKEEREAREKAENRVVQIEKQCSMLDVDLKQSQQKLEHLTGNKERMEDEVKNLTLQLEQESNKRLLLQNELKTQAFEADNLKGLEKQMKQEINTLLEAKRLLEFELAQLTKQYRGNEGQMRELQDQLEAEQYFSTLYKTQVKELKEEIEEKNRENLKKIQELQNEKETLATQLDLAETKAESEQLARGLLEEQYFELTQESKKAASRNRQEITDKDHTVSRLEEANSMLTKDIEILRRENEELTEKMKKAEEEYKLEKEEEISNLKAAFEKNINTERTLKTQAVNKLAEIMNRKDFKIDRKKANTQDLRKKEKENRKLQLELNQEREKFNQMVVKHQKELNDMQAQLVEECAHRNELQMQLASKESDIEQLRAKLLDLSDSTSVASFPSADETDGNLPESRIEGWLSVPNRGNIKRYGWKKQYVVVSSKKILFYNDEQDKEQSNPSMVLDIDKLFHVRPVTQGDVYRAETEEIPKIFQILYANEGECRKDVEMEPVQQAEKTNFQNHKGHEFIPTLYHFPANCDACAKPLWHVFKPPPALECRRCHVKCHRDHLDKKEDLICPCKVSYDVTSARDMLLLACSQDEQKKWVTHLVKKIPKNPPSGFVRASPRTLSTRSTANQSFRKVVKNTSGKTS

Structure (SMILES)	inhibition [1]	inhibition [2]	inhibition [3]	inhibition [4]	inhibition [5]	inhibition [6]	inhibition [7]	inhibition [8]	inhibition [9]	inhibition [10]
COC(=O)c1cncc(/C=C/c2c(C)cc(O)cc2C)c1	4%	4.31%	3.64%	3.3%	2.75%	1.54%	2.4%	1.78%	3.76%	0.77%
COc1cc(Nc2nccc(-c3cnn4ncccc34)n2)cc(OC)c1	15.9%	-0.68%	19.6%	12.2%	57.2%	3.45%	24.4%	0.67%	0.29%	0.75%
Cc1nc(-c2ccccc2)n2nc(NCCCN3CCOCC3)ncc12	2.01%	1.88%	2.23%	1.36%	3.22%	1.49%	3.07%	2.28%	1.01%	0.46%
CS(=O)(=O)Nc1cccc(-c2ccc3c(NC(=O)C4CC4)n[nH]c3c2)c1	3.59%	1.24%	2.48%	-0.41%	1.73%	1.34%	2.16%	0.39%	-0.61%	0.24%
COc1cc2ncnc(Nc3ccc(C)c(O)c3)c2cc1OC	10.5%	5.98%	8.58%	3.2%	3.61%	2.18%	3.65%	2.05%	2.06%	0.48%
Cc1ccc2c(c1)/C(=N/Nc1ccc(S(N)(=O)=O)cc1)C(=O)N2	1.97%	0.87%	1.79%	0.26%	0.41%	0.36%	3.82%	-1.58%	-2.35%	0.97%
NS(=O)(=O)c1ccc(-c2cc3ccncc3cc2OCc2ccccc2)cc1	4.54%	2.31%	2.51%	0.96%	4.78%	1.8%	3.35%	0.85%	1.52%	0.19%
CC(C)c1ccc2c(c1)NC(=O)/C2=N/Nc1ccc(S(N)(=O)=O)cc1	-0.41%	-0.27%	-0.32%	-1.53%	1.06%	-0.39%	-0.18%	0.2%	-0.32%	-1.01%
CCCN1CCCC(c2ccc(Nc3nc(Nc4cc(F)ccc4C(N)=O)c4cc[nH]c4n3)c(OC)c2)C1 (stereo not given)	81.1%	19.6%	72.7%	7.1%	32.9%	4.78%	26.3%	0.44%	0.52%	22.5%
CCn1c(-c2nonc2N)nc2c(C#CC(C)(C)O)nc(OCCNC)cc21	7.32%	4.82%	9.81%	9.59%	44.8%	39.3%	70.9%	21.5%	65.9%	3.08%
Nc1nccc(-c2c(-c3ccc(F)cc3)nn3cc(C(F)(F)F)ccc23)n1	3.04%	0.99%	3.75%	-0.61%	-0.49%	-0.17%	-0.08%	0.72%	-0.61%	-0.4%
NS(=O)(=O)c1cccc(-c2cc3ccncc3cc2OCc2ccccc2)c1	5.47%	6.19%	6.3%	3.6%	4.53%	2.72%	5.57%	1.93%	0.54%	0.94%
COc1cc(/C=N/Nc2ncnc3c2cnn3C(C)C)ccc1O	1.41%	1.37%	1.6%	3.26%	3.14%	0.71%	2.16%	0.57%	0.81%	0.31%
Cc1cc(O)cc(C)c1/C=C/c1cncc(C(=O)N(C)C)c1	2.05%	6.37%	3%	2.65%	3.73%	1.74%	3.78%	1.77%	0.5%	0.55%
CC(C)c1ccc(Nc2nccc(-c3cnn4ncccc34)n2)cc1	15.6%	2.22%	15.6%	0.59%	4.3%	1.01%	3.05%	0.91%	1.43%	0.36%
Oc1cccc(-c2nc(-c3ccccc3)[nH]c2-c2ccncc2)c1	7.13%	2.71%	4.25%	2.56%	5.69%	1.58%	6.36%	2.36%	2.93%	0.52%
Cc1cc(Cl)cc2c1NC(=O)C2=NNc1ccc(S(N)(=O)=O)cc1	2.34%	2.25%	1.81%	1.17%	3.27%	2.01%	2%	1.43%	3.22%	0.02%
